HCV inhibitor – inhibitors of hepatitis C virus infection | Huh7.5.1 HCVcc-Cre infection, luciferase reporter, 44 h | Potency, µM (highest dose often 41.8 µM), inactives show at the top dose activity change, negative = inhibition, usual class: inhibitors | 340,000 tested, 3.4% active | AID 651820; further: potency means the concentration at half of the fitted maximal effect; on the % scale 0 is the no-effect control and ±100 the full control effect
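Cells seeded at 1,000/well and cultured 4 h, then compounds added followed by HCVcc-Cre virus (~0.5 moi). After 44 h further culture, luciferase substrate was added, plates held 15 min at room temperature, and luminescence read for 15 sec.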
HCMV antiviral – blocks human cytomegalovirus replication; AID 1259415; activity change, negative = inhibition, % at 57.5 µM; 410,000 tested, 4.5% active; HFF cells, HCMV-luciferase reporter, 72 h; stronger effect = lower value; in the data active means activity change below about -60%; inconclusive means no clear call, values can overlap the other calls; inactive means above about -39%; further: on the % scale 0 is the no-effect control and ±100 the full control effect
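Two-dose cell screen: HFF monolayers treated with compounds and infected with luciferase-expressing HCMV at 1 PFU/cell, 72 h at 37C, then lysed for luciferase measurement.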
Pf growth 96h – P. falciparum growth inhibition at 96 hour, primary screen for plastid delayed-death inhibitors; P. falciparum luciferase reporter growth, 96 h; Potency, µM (titrated, usually from 28.7 µM), for inactives: at the top dose activity change, negative = inhibition, actives largely listed as inhibitors; 320,000 tested, 6.9% active; AID 504834; further: potency means the concentration at half of the fitted maximal effect; on the % scale 0 is the no-effect control and ±100 the full control effect
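P. falciparum expressing integrated firefly luciferase grown in erythrocytes (2% hematocrit, 0.05% parasitemia final) with compounds for 96 hours at 37 C, 5% CO2. Growth inhibition read as loss of luminescence after adding luciferase detection reagent.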
Pf growth 48h – inhibits P. falciparum growth in the first generation, 48 h | P. falciparum luciferase growth in erythrocytes, 48 h | Potency, µM (highest dose often 28.7 µM), for inactives: at the top dose activity change, negative = inhibition, actives largely listed as inhibitors | 310,000 tested, 5.9% active | AID 504832; further: potency means the concentration at half of the fitted maximal effect; on the % scale 0 is the no-effect control and ±100 the full control effect
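In quantitative HTS format, infected erythrocytes bearing luciferase-reporter parasites were treated for a single generation at 37 C. Luminescence after adding detection reagent served as the growth measure.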
Shiga inhibitor – inhibitors of Shiga toxin in Vero cells; Vero cells, Shiga toxin protein synthesis inhibition reporter; inhibition, % at 38.7 µM; 290,000 tested, 9.2% active; AID 2315; in the data active means inhibition mostly above about 28%, no sharp cut-off; inactive means mostly below about 43%; further: 0% is about no effect
Cycloheximide cs – counter-screen hit for Shiga toxin inhibitors, cycloheximide. cell reporter, cycloheximide protein synthesis inhibition counterscreen. AID 2314. max response, %. 300,000 tested, 12% active; in the data active means max response mostly above about 13%, no sharp cut-off; inactive means mostly below about 14%; further: read at 38.3 µM for the half of the compounds with a filed dose; 0% is about no effect
* hit, by the source's call; i = inactive; ? = inconclusive; / = no result shown; + = active, no number; ! = a repeat was not active. An excerpt weighted towards active compounds, which were near 21% of everything screened. Unless noted, the call rests on the fitted dose curve; in most records, active means well fitted inhibition curve with a large enough effect; inconclusive means small, poorly fitted or top-dose-only effect, or another doubt; inactive means no such curve, though single readings can be large or run the other way.

SMILES | HCV inhibitor | HCMV antiviral | Pf growth 96h | Pf growth 48h | Shiga inhibitor | Cycloheximide cs
Cc1cc2nccc(-c3ccc(Cl)c([N+](=O)[O-])c3)n2n1 | -15% | 6 | 37% | i | 17 | -3
c1ccc2oc(Cc3ccc(Cc4nc5ccccc5o4)cc3)nc2c1 | ? | -29 | 13µM* | -26% | 14 | -3
COc1ccc(C(=O)Nc2cc(OC)c(Cl)cc2OC)cc1 | ? | 48 | 5.2µM* | 10% | 22 | 14
COc1cc2c(cc1OC)C(C(=O)Nc1ccc3c(c1)OCCO3)C(c1cccnc1)N(C)C2=O (stereo not drawn) | ? | -3 | ? | 7.4µM* | -11 | -3
COC(=O)/C=C/c1oc2ccccc2c1C | -5% | -38 | 13% | 19% | 38 | 15
Cc1cc(C)cc(NC(=O)CSc2oc(-c3ccco3)nc2S(=O)(=O)c2ccccc2)c1 | / | 2 | / | / | / | /
CCN(CC)C(=O)CSc1ncnc2c(-c3ccc(OC)cc3)nsc12 | / | / | 53% | 22% | 21 | 8
COc1ccc(-c2csc(N3C(=O)CNC3=S)n2)cc1 | 5% | 3 | ? | 166% | 140* | 93*
C1=NN(c2ccccc2)C=NN1c1ccccc1 | 8% | 70 | / | / | / | /
O=C(N/N=C/c1ccccc1O)C1SCCCS1 | ? | 0 | ? | ? | 40 | 26*
Cn1c(=O)c2c(-c3ccccc3Br)n(C(C)(C)C)cc2n(C)c1=O | / | -12 | / | / | / | /
COc1ccc(CCN2CCC[C@H](CN3CCc4cc(OC)c(OC)cc4CC3=O)C2)cc1OC | / | / | / | / | -7 | -4
COc1cccc(C(=O)N/N=C(/CCC(=O)O)c2ccccc2)c1 | 1% | 7 | 5% | 0% | + | 52*
Cc1sc2nc(CSc3ccccc3)nc(NCCN(C)C)c2c1C | ? | -17 | 5.9µM* | ? | -4 | -2
COc1ccc(S(=O)(=O)N2CCN(Cc3ccc4c(c3)OCO4)CC2)cc1C | / | -8 | / | / | / | /
Cc1cnc(C(=O)Nc2ccc(-n3cnnn3)cc2)cn1 | 1% | 63 | ? | 25% | 9 | -2
CCOC(=O)c1ccc(Nc2ccc([N+](=O)[O-])cn2)cc1 | 22% | 29 | ? | 135% | + | 31*
CN(CCOc1ccccc1)CC(=O)Nc1ccc(Cl)cc1[N+](=O)[O-] | 1% | -8 | 19% | 4% | 18 | -2
COCCNC(=O)Cn1nc(-c2ccc(Cl)cc2)c2ccccc2c1=O | 1% | 7 | ? | 6% | -19 | -1
CO/N=C(\C(=O)N[C@@H]1C(=O)N2C(C(=O)O)=C(COC(C)=O)CS[C@H]12)c1csc(N)n1 | / | / | / | / | 12 | 4
COc1ccc(-c2nc3scc(CCNS(=O)(=O)c4ccc5c(c4)OCCO5)n3n2)cc1 | / | -24 | / | / | / | /
COc1ccc2nc(S(=O)Cc3ncc(C)c(OC)c3C)[nH]c2c1 (stereo not drawn) | 2.2µM*! | 66 | 3.3µM* | 12µM* | 14 | 8
COc1ccccc1N1CCN(C(=O)/C=C/c2ccc(C)cc2)CC1 | ? | 22 | 12% | -1% | 4 | 5
CCOc1ccc(N/C=C/C(=O)c2ccc(OC)cc2)c([N+](=O)[O-])c1 | -10% | 24 | 135% | 7% | 132* | 39*
CCOc1ccc(-c2nnc3sc(COc4ccccc4)nn23)cc1 | 16% | 44 | 12µM* | -9% | -1 | -3
SMILES | HCV inhibitor | HCMV antiviral | Pf growth 96h | Pf growth 48h | Shiga inhibitor | Cycloheximide cs
COC(=O)C1=CN(c2ccc3c(c2)OCO3)C(N)=C(C#N)C1c1cccc(F)c1 (stereo not drawn) | / | -11 | / | / | / | /
CC(=O)N(CCC1(c2ccc(C)cc2)CCOC(C(C)C)C1)Cc1ccco1 (stereo not drawn) | -1% | 9 | 4.1µM* | 5.9µM* | 21 | 7
O=C(O)CC1(CC(=O)NCc2csc(-c3cccs3)n2)CCCCC1 | 7% | -8 | 8% | 6% | 10 | -1
CCOC(=O)c1ccc(NC(=O)c2sc3nc4n(c(=O)c3c2C)CCC4)cc1 | ? | -8 | 15µM* | ? | 10 | 2
Cc1cc(C)c2cccc(N)c2n1 | 6% | -38 | -59% | 22% | -11 | -1
O=C(/C=C/c1ccc(Cl)c(Cl)c1)N1CCc2ccccc21 | 26% | 33 | -19% | 64% | + | 24*
Cc1ccc2c(CN3CCC(C)CC3)cc(=O)oc2c1C | -24% | 22 | ? | ? | 123* | 55*
